Assay outcomes: PubChem, several laboratories
Shown are actives, neighbours in structure and some others; about 2% of the full set was active somewhere.
Wee1 stabilizer: inhibitors of human Wee1 degradation; P30291; 220,000 tested, 1.2% active; AID 1321; HeLa Luc-Wee1K328M stability, luciferase luminescence; 100% = proteasome inhibitor MG132 effect; reporter increase, % at 5 µM;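 active means activation above the mean of all tested compounds plus 3 SD, set per screening run, cut at about 8.8% in these data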;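 further: cells exposed to compound for 20 h before luminescence read; 0% = DMSO alone and 100% = MG132 at 30 µM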
HMGR II inh: inhibitors of class II HMG-CoA reductase from Enterococcus faecalis | 190,000 tested, 0.41% active | inhibition, % at 10 µM | purified E. faecalis HMGR, NADPH absorbance 340 nm kinetic | AID 1066;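 active means inhibition above a set limit, the median over all tested compounds plus 3 SD, cut at about 9.5% in these data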;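 further: enzyme runs in reverse so mevalonate oxidation gives rising NADPH absorbance; 0% = complete reaction with DMSO and 100% = background rate lacking mevalonate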
Hsp70 activator: transcriptional activators of Hsp70. HeLa Hsp70 promoter luciferase reporter, luminescence; scaled: vehicle 0, proteasome-inhibitor control 100%. activation, % at 10 µM. AID 1203. 200,000 tested, 0.04% active;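 active means activation above the mean across all tested compounds plus 3 SD, cutoff set per campaign, cut at about 5.5% in these data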;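 further: 100% = MG132 at 30 µM as the positive control and 0% = DMSO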
Arbovirus anti: antivirals against arbovirus infection; 200,000 tested, 0.37% active; arbovirus infection cell-based antiviral screen; inhibition, % at 10 µM; in the data active means inhibition above about 30%
PKD1 kinase inh: PKD1 (human) kinase inhibition. PKD1 kinase fluorescence polarization assay. Q15139. 200,000 tested, 0.056% active. inhibition, % (test concentration not listed); in the data active means inhibition above about 50%
Target sequence (Q15139 whole entry, looked up): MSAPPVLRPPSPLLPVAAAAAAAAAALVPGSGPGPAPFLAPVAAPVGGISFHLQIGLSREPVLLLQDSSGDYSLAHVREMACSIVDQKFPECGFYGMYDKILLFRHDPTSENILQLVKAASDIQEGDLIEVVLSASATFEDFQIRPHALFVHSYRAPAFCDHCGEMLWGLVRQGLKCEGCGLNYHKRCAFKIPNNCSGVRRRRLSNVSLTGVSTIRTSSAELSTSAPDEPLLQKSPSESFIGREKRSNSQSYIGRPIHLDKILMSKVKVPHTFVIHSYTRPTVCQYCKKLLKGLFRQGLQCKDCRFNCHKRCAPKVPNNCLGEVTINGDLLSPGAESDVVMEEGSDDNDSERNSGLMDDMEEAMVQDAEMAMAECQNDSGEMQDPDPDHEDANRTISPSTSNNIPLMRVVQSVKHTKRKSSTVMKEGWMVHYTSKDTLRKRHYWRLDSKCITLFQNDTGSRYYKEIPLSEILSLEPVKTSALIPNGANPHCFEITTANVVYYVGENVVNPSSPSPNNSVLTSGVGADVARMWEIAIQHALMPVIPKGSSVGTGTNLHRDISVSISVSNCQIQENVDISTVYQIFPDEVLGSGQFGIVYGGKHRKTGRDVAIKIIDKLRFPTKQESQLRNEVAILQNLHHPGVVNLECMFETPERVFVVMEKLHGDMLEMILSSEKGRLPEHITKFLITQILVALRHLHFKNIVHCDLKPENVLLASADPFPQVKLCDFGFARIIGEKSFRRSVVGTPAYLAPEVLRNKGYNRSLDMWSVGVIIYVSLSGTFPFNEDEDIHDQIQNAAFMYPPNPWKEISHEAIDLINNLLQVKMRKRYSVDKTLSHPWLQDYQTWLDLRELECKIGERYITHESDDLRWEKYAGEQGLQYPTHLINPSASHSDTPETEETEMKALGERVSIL
Wee1 stab conf: human Wee1 degradation inhibition, confirmation; activation, % at 5 µM; shares compounds with Wee1 stabilizer; 1,100 tested, 4% active; HeLa Luc-Wee1K328M degradation, luminescence; vehicle 0%, proteasome-blocked wells 100%; in the data active means activation above about 8.9%
Numbers without * were called inactive; x = no result shown.

SMILES | Wee1 stabilizer | HMGR II inh | Hsp70 activator | Arbovirus anti | PKD1 kinase inh | Wee1 stab conf
CC(=O)N1CCN(c2ccc(NC(=O)c3ccc(Br)o3)cc2Cl)CC1 | -3 | -2 | 0 | 4 | 4 | x
CCN(CC)S(=O)(=O)c1ccc(N2C(=O)Nc3ccccc3N2O)cc1 | 1 | -1 | 0 | 2 | 2 | x
Cc1ccc(S(=O)(=O)N2c3ccccc3OCC2C(C)(C)C)cc1 (configuration not stated) | 21* | -5 | -1 | 2 | -3 | 2
CCCCN(C)CCCNC(=O)CN1C(=O)CSc2ccc(S(=O)(=O)N3CCOCC3)cc21 | -1 | 1 | -1 | 5 | -9 | x
CNC(=S)N=Nc1c(O)[nH]c2ccccc12 | -2 | -1 | 0 | 3 | 1 | x
CCc1ccc(/C=N/NC(=O)c2ccccn2)cc1 | -2 | x | x | x | x | x
CCOC(Cn1cc(C)c(=O)[nH]c1=O)OCC | -2 | -1 | 0 | 20 | -5 | x
O=C(C1=NN[C@@H]2C(=O)N(c3cccc(F)c3)C(=O)[C@H]12)c1ccc2ccccc2n1 | 5 | -4 | 0 | -1 | 4 | x
O=C(OCC(=O)c1ccccc1Cl)c1cnccn1 | 12* | -7 | 0 | 2 | 9 | -6
O=C(Nc1ccc(F)cc1)C(Cc1ccccc1)n1cccc1 (configuration not stated) | 12* | x | x | x | x | 0
O=C(N=Nc1c(O)[nH]c2ccc(Br)cc12)c1ccccc1-n1cccc1 | 12* | -4 | 0 | -22 | -4 | 21*
NS(=O)(=O)c1ccc(NC(=O)CSc2nc3ccccc3[nH]2)cc1 | 11* | -3 | 0 | 19 | -7 | 2
CC1CC(C)CN(C(=O)c2cc3cc(Br)cc(Br)c3o2)C1 (configuration not stated) | 0 | -6 | 0 | -39 | -2 | x
Cc1ccc(C(=O)CC(C(=O)O)P(=O)(c2ccccc2)c2ccccc2)cc1 (configuration not stated) | 14* | -3 | 0 | 2 | -2 | 1
Cc1ccc2c(CC(=O)N3CCc4ccccc43)coc2c1 | 18* | 1 | 0 | 4 | -6 | 2
CCc1nnc(NC(=O)CCc2c[nH]c3ccccc23)s1 | 15* | -4 | 0 | 9 | -2 | 2
Cc1oc(-c2ccccc2Cl)nc1CSCC(=O)NC1CCCC1 | 3 | -1 | 0 | 12 | 1 | x
Cn1c(CNc2ccc(Cl)cc2)nc2ccccc21 | 13* | 0 | 0 | 1 | -4 | 8
CCN1c2ccccc2-c2nc3ccccc3n2C1c1ccncc1 (configuration not stated) | 16* | 4 | 0 | -1 | -5 | -1
COc1ccc(NC(=O)CNS(=O)(=O)c2ccc(Cl)cc2)cc1OC | 15* | -4 | 0 | 4 | 6 | 3
Cc1nc(C)c(N)c(=O)[nH]1 | -2 | 2 | 0 | -1 | -2 | x
CC(C)(C)SCCNC(=O)CSCc1ccc([N+](=O)[O-])cc1 | -2 | -6 | 0 | 15 | -9 | x
CCOc1nc(NCCO)nc(Nc2ccccc2F)n1 | 7 | -4 | 0 | -4 | 1 | x
O=C(C[n+]1ccc(C(=O)N/N=C/c2ccc(Cl)cc2Cl)cc1)c1ccccc1 | 13* | 1 | -1 | -2 | 3 | -6
CCCCOC(=O)CSc1nc2ccccc2o1 | 12* | x | x | x | x | 3
SMILES | Wee1 stabilizer | HMGR II inh | Hsp70 activator | Arbovirus anti | PKD1 kinase inh | Wee1 stab conf
CNC(=O)C(=O)NCCc1ccc(Cl)cc1 | 20* | -1 | 0 | -3 | -9 | 0
O=C(Nc1cccs1)Nc1ccc(Br)cc1F | 14* | -3 | 0 | 17 | -16 | -2
O=C(/C=C/c1ccc(Cl)c(Cl)c1)N1CCc2ccccc21 | 19* | -4 | 0 | 12 | -9 | 5
CCOc1ccc(NC(=O)C2CCC(CNc3c(N4CCC(C)CC4)c(=O)c3=O)CC2)cc1 (configuration not stated) | 1 | x | x | x | x | x
CN(Cc1nccn1C)C(=O)CC1C(=O)NCCN1Cc1cccc(Oc2ccccc2)c1 (configuration not stated) | 12* | -3 | 0 | 1 | 1 | 1
COc1cc(NC(=O)COC(=O)CNC(=O)c2ccc(Cl)cc2)c(C)cc1[N+](=O)[O-] | 12* | 2 | 0 | 6 | -7 | -1
Cc1[nH]n(-c2nc(-c3ccc(Cl)cc3)cs2)c(=O)c1N=Nc1ccc(O)cc1 | -1 | -3 | 0 | -4 | -2 | x
Cc1ccc(Nc2nc(-c3ccncc3)cs2)cc1 | 18* | -1 | 0 | 15 | 1 | 7
CCCCCCCCCn1c2c(c(=N)c3c1CCC3)CCCC2 | 11* | -2 | 0 | -29 | 0 | 0
CCOc1ccc(NC(=O)CN2C(=O)NC(CCSC)C2=O)cc1 (configuration not stated) | -2 | -4 | 0 | 16 | -8 | x
O=C(N/N=C/c1ccc(O)c(O)c1)c1cccc(S(=O)(=O)N2CCCCC2)c1 | 0 | -9 | 0 | -9 | -4 | x
COc1cccc(C(=O)N=c2sc3c(C)ccc(OC)c3n2C)c1 | x | 2 | x | -5 | x | x
CC(=O)n1cc([C@H]2C=C(C(=O)N3CCN(Cc4ccc5c(c4)OCO5)CC3)O[C@@H](OCCCCO)C2)c2ccccc21 | 1 | -1 | 0 | -14 | 5 | x
CC(=C/c1ccccc1)/C=N/NC(=O)c1ccccn1 | 32* | x | x | x | x | -2
Cc1cc(-c2ccc([N+](=O)[O-])cc2)nc2ccccc12 | 1 | 0 | 0 | -5 | 4 | x
COc1ccc(OC)c(C(c2nnnn2C2CCCC2)N2CCN(c3ccc(F)cc3)CC2)c1 (configuration not stated) | -3 | -5 | 0 | -2 | 0 | x
C(=N\Nc1nc2ccccc2s1)/c1ccco1 | 12* | -2 | 0 | 10 | 6 | 3
COC(=O)c1cn(CC(=O)N2C(C)CCCC2C)c2ccccc12 (configuration not stated) | -1 | -6 | -1 | 13 | -6 | x
CN1N=C(C(=O)N2CCc3c([nH]c4ccccc34)C2c2ccccc2Cl)CCC1=O (configuration not stated) | 12* | -2 | 0 | -4 | 2 | 2
NS(=O)(=O)c1cccc(NC(=O)CN2CCN(Cc3ccc4c(c3)OCO4)CC2)c1 | 1 | -5 | 0 | 2 | -13 | x
CCOC(=O)C(=Cc1c[nH]c2ccc(S(=O)(=O)N(C)C)cc12)C(=O)OCC | 12* | x | x | x | x | 1
O=C(NNC(=O)C1CC1c1ccccc1)Nc1ccccc1 (configuration not stated) | -3 | -7 | 0 | 5 | 7 | x
CCOc1ccc(NC(=O)CN2CCN(CC(=O)Nc3cccc(F)c3)CC2)cc1 | -1 | -6 | 0 | -6 | -5 | x
CC(/C=N/NC(=O)c1ccncc1)=C\c1ccccc1 | 0 | -6 | 0 | 13 | 3 | x
Cn1c(SCC2CCCO2)nnc1-c1ccc([N+](=O)[O-])cc1 (configuration not stated) | 13* | -2 | 0 | 5 | 0 | 5
SMILES | Wee1 stabilizer | HMGR II inh | Hsp70 activator | Arbovirus anti | PKD1 kinase inh | Wee1 stab conf
FC(F)(F)c1ccc(NC(=S)NC2CCCCC2)cc1 | 0 | 1 | 0 | -4 | -3 | x
O=C(Nc1nc(-c2ccccn2)cs1)c1ccc2c(c1)OCCO2 | 31* | -6 | 0 | -18 | -1 | 2
Cc1cc(-n2nnc3ccccc32)nc2ccccc12 | 13* | 2 | 0 | -7 | -3 | 4
Cc1ccc(C#N)c(SCc2ccccc2F)n1 | 11* | x | x | x | x | 3
COc1cccc(N2C(=O)[C@H]3C(C(=O)c4cnccn4)=NN[C@H]3C2=O)c1 | 21* | x | x | x | x | -1
O=C(CSc1ccccn1)Nc1nc2ccccc2s1 | 1 | -1 | 0 | 6 | 6 | x
